# Data as given in the supplement of paper PMC13380429.
# Values without a mark were called inactive.
# Tested on: Vero E6 infected with SARS-CoV-2
# Assay: inhibition of SARS-CoV-2 cytopathic effect; higher = more antiviral protection, active = above 15
# Details: 48 h
Compound,inhibition of SARS-CoV-2 cytopathic effect (1 nM) [%],inhibition of SARS-CoV-2 cytopathic effect (8.33 nM) [%],inhibition of SARS-CoV-2 cytopathic effect (100 nM) [%],inhibition of SARS-CoV-2 cytopathic effect (833.33 nM) [%],inhibition of SARS-CoV-2 cytopathic effect (10000 nM)
C[C@]1(Cn2ccnn2)[C@H](C(=O)O)N2C(=O)C[C@H]2S1(=O)=O [tazobactam],0.92,-1.48,2.92,0.65,2.47%
CN1C(=O)N(c2cc(Cl)cc(Cl)c2)C(=O)[C@]12CN(c1ccc(C(=O)O)cn1)C[C@H]2c1ccc(C#N)cc1,1.7,0.43,1.42,1.84,1.57%
COc1ccc(CN(CCN(C)C)c2ncccn2)cc1 [thonzylamine],0.64,0.52,0.24,3.55,-0.17%
Nc1ccc(C(=O)NCC(=O)O)cc1 [4-aminohippuric-acid],-2.16,-0.24,-0.14,0.71,-1.9%
O=C1CCC2CCC(=O)N12 [rolziracetam],0.67,1.21,1.49,-1.36,-2.89%
CN(C)CCCC(=O)Nc1ccc(C(=O)Nc2cccc(Nc3ncc(Cl)c(-c4c[nH]c5ccccc45)n3)c2)cc1,1,-3.04,-1.78,-0.35,-3.93%
CC(C)=CCC/C(C)=C/CC/C(C)=C/CCC(=O)OC/C=C(\C)CCC=C(C)C [geranyl-farnesylacetate],-0.32,0.94,-2.76,0.87,1.54%
O=C(O)c1cc(=O)c2ccccc2o1 [chromocarb],-1.09,-0.13,-0.55,3.21,-0.51%
CC1(C)CC(=O)c2c(C(F)(F)F)nn(-c3ccc(C(N)=O)c(N[C@H]4CC[C@H](OC(=O)CN)CC4)c3)c2C1,-1.61,1.43,2.1,-2.15,-0.73%
O=c1c(-c2ccc(O)cc2)coc2c([C@@H]3O[C@H](CO)[C@@H](O)[C@H](O)[C@H]3O)c(O)ccc12 [puerarin],-2.73,-3.08,-2.16,2.34,-0.84%
CC(C(=O)O)c1cccc(Oc2ccccc2)c1 (stereo not given) [fenoprofen],-0.67,-2.89,0.97,-1.9,-3.01%
c1ccc(CNc2ncnc3[nH]cnc23)cc1 [6-benzylaminopurine],0.87,0.37,-1.53,-1.37,-1.09%
CSc1ccc([C@H]2CN3CCC[C@H]3c3ccccc32)cc1 (racemic),3.1,1.05,2.84,3.32,1.44%
CCCCOc1ccc(C(=O)Nc2ccc(F)cc2F)cc1,-1.89,2.63,-3.66,-1.37,-1.07%
Oc1cccc(O)c1 [resorcinol],-6.66,-5.24,-4.73,-2.6,-2.66%
CC(C)(C)C(=O)CN1C(=O)[C@H](NC(=O)Nc2cccc(C(=O)O)c2)CN(C2CCCCC2)c2ccccc21 [nastorazepide],-1.25,-0.99,0.77,0.71,-1.1%
CN(C)CCCCC(=O)Nc1ccc(NC(=S)NC(=O)c2ccc(C(C)(C)C)cc2)cc1 [tenovin-6],-2.53,0.01,-0.72,4.3,18% (active)
Cc1cnc(-c2cc(N3CCN(C(=O)CCS(C)(=O)=O)CC3)ncc2Cl)c(C)c1,-1.36,-0.24,0.43,-2.37,-0.86%
COC(=O)c1ccc(O)cc1 [methylparaben],-0.45,0.03,2.76,1.99,2.64%
COc1cccc(-c2cc(=O)c3ccccc3o2)c1N,1.12,-3.81,-0.32,-3.58,-5.22%

Compound,inhibition of SARS-CoV-2 cytopathic effect (1 nM) [%],inhibition of SARS-CoV-2 cytopathic effect (8.33 nM) [%],inhibition of SARS-CoV-2 cytopathic effect (100 nM) [%],inhibition of SARS-CoV-2 cytopathic effect (833.33 nM) [%],inhibition of SARS-CoV-2 cytopathic effect (10000 nM)
CCCCCCCCCCCCCCCC=O [1-hexadecanal],0.5,2.85,-0.54,-0.08,1.56%
COc1ccn2ncc(-c3nc4[nH]nc(NC(=O)c5ccc(F)cc5)c4cc3F)c2c1,1.72,-0.95,0.38,-3.07,-6.79%
O=C(NOCCO)c1ccc2cncn2c1Nc1ccc(I)cc1F,-1.68,-5.37,-12.8,-14.4,-13.2%
CC=C1C(=O)C[C@H]2[C@@H]3CCC4=CC(=O)CC[C@]4(C)[C@H]3CC[C@]12C,0.03,-0.87,-1.56,-0.96,4.3%
O=C(/C=C/c1ccc(O)c(O)c1)O[C@@H]1C[C@](O)(C(=O)O)C[C@@H](O)[C@H]1O [chlorogenic-acid],-0.66,1.67,1.61,-0.18,-0.05%
COc1ccc(CN2C(=O)C(=O)c3cc(OC(F)(F)F)ccc32)cc1,-0.15,1.14,1.79,1.75,6.79%
Oc1c(Cl)cc(Cl)c2cccnc12 [chloroxine],2.69,2.44,1.43,-0.59,-0.15%
CCCCc1nc(-c2ccc(OCCCN(CC)CC)cc2)cn1-c1ccc(Oc2ccc(Cl)cc2)cc1 [azeliragon],0.74,-0.49,1.43,1.68,-13.2%
CC(=O)OCC(=O)[C@@]1(O)CC[C@H]2[C@@H]3CCC4=CC(=O)CC[C@]4(C)[C@H]3[C@@H](O)C[C@@]21C [hydrocortisone-acetate],-3.27,-0.84,0.23,-1.92,-0.4%
CCN(CC)S(=O)(=O)c1ccc(C(=O)O)cc1 [etebenecid],-3.2,1.54,0.48,1.89,2.73%
O=Nc1c(-c2c(O)[nH]c3cc(Br)ccc23)[nH]c2ccccc12 [GSK-3-inhibitor-IX],-0.14,0.68,1.64,13.8,-4.11%
CC1(C)S[C@@H]2[C@H](NC(=O)[C@H](NC(=O)N3CCNC3=O)c3ccccc3)C(=O)N2[C@H]1C(=O)O [azlocillin],-1.64,-1.64,1.05,-1.76,-1.54%
NCC1CC(=O)N(Cc2ccccc2)C1 (stereo not given) [nebracetam],2.53,1.25,1.38,1.16,0.26%
N[C@@H](Cc1c[nH]c2ccccc12)C(=O)O [tryptophan],-6.32,-7.31,-3.29,-4.07,-10.4%
CN(C(=O)Cc1ccccc1)[C@H](CN1CCCC1)c1ccccc1,-2.98,-0.14,0.52,0.85,-1.59%
O=C(Nc1ccc(C(O)(C(F)(F)F)C(F)(F)F)cc1)c1ccc(C(F)(F)F)cc1,0.8,1.24,0.25,1.02,1.6%
C[C@H](Cn1cnc2c(N)ncnc21)OCP(=O)(O)O [tenofovir],-0.47,-2.44,-1.27,0.5,0.69%
CCCN1CCC[C@@H]2Cc3nc(N)ncc3C[C@H]21 [quinelorane],0.91,-0.4,0.8,-1.2,-1.06%
CC(=O)[C@@]1(O)CC[C@H]2[C@@H]3C[C@H](C)C4=CC(=O)C=C[C@]4(C)[C@@]3(F)[C@@H](O)C[C@@]21C [fluorometholone],0.01,0.61,0.19,-0.97,1.57%
COc1cc2c(Nc3ccc(Cl)c(Cl)c3F)ncnc2cc1OC[C@@H]1C[C@@H]2CN(C)C[C@@H]2C1,-2.06,-2.66,-5.42,-14.7,-22.4%
